This is a sample that favours compounds with a hit; in the whole collection about 2.5% have one here.
14-3-3 Bad inh: inhibitors of 14-3-3 zeta/Bad binding, primary screen, biochemical, TR-FRET, bovine 14-3-3 zeta; 14-3-3 protein zeta/delta (Bos taurus), P63103; TR-FRET 14-3-3zeta/Dy647-pBad peptide displacement, 1 h; inhibition, % at 21.7 µM; actives 0.71% (n = 220,000); AID 781, 2007;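 active means inhibition above about 70%, limit read from the data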;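 further: 0% = full 14-3-3 plus peptide FRET controls and 100% = background without 14-3-3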
MCL1-BIM inh: inhibitors of MCL1 binding to BIM-BH3, primary screen, biochemical, fluorescence polarization. Induced myeloid leukemia cell differentiation protein Mcl-1 (Homo sapiens), Q07820. GST-MCL1 / FITC-Bim-BH3 fluorescence polarization. inhibition, % at 10.9 µM. actives 0.68% (n = 320,000). AID 2057, 2009;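 active means inhibition above the mean inhibition of all tested compounds plus 3 SD, set per campaign, cut at about 40% in these data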;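 further: 0% = DMSO wells and 100% = unlabeled Bim-BH3 peptide control; higher means more loss of mP so more displacement of Bim peptide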
Target sequence (Q07820 whole entry, looked up): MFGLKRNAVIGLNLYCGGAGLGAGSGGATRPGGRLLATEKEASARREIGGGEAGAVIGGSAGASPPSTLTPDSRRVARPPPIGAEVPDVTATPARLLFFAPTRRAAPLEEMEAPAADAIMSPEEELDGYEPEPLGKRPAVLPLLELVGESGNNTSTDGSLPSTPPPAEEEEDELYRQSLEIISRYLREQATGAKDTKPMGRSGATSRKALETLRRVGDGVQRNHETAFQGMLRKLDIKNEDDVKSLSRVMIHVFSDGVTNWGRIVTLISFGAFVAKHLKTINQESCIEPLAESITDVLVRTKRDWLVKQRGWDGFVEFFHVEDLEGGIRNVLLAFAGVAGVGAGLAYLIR
Mcl1 Noxa PPI: Mcl-1/Noxa binding inhibitors, primary screen, biochemical, TR-FRET, 1536-well; Induced myeloid leukemia cell differentiation protein Mcl-1 (Homo sapiens), Q07820; TR-FRET Mcl-1/Noxa peptide binding, 2 h; inhibition, % at 21.7 µM; actives 1.5% (n = 220,000); AID 1022, 2008;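 active means compounds that cut the protein-peptide binding signal by more than 50% relative to plate controls in a single-dose test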;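 further: His-tagged Mcl-1 with rhodamine Noxa BH3 peptide and terbium anti-His antibody; 0% = Mcl-1 plus Noxa peptide wells and 100% = peptide-only wells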
Mcl1-Bid inh: Mcl-1/Bid binding inhibitors, primary screen, biochemical, TR-FRET, 1536-well | Induced myeloid leukemia cell differentiation protein Mcl-1 (Homo sapiens), Q07820 | TR-FRET Mcl-1/Bid-Dy647 peptide binding | inhibition, % at 21.7 µM | actives 0.97% (n = 220,000);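 active means compounds that cut the binding signal by more than half at the single screening dose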;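 further: His-tagged Mcl-1 with europium anti-His antibody binding Bid BH3 peptide; 0% = Mcl-1 plus peptide wells and 100% = peptide-only wells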
Mcl-1 Bim block: inhibitors of Bim peptide binding to Mcl-1, primary screen, biochemical, bead-based flow cytometry, multiplex; Induced myeloid leukemia cell differentiation protein Mcl-1 (Homo sapiens), Q07820; Bim peptide-Mcl-1 binding; inhibition, % at 10 µM; actives 0.1% (n = 190,000); AID 1009, 2008; in the data active means inhibition above about 40%;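 further: 0% = no compound tracer wells and 100% = peptide blocker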
Numbers without * were called inactive; nt = no result given; [ ] = another dose, or the depositor's remark.

SMILES	14-3-3 Bad inh	MCL1-BIM inh	Mcl1 Noxa PPI	Mcl1-Bid inh	Mcl-1 Bim block
O=C(Nc1ccc(-c2nc3cc(NC(=O)c4cccs4)ccc3o2)cc1)c1cccs1	74*[fluorescence artefact?]	2	2	12	1
COc1ccc(-n2c(Cc3cccn3C)nnc2SCC(=O)NCc2ccc(F)cc2)cc1	0	-2	-24	-24	-5
COC(=O)C(N)Cc1ccc(O)c(O)c1 (configuration not stated)	7	11	16	-13	3
CCCCn1c(=NC(=O)c2cccnc2)c(C#N)cc2c(=O)n3cccc(C)c3nc21	-1	48*	13	-28	-6
CC(=O)c1cccc(NC(=O)C(Sc2ncnc3ccccc23)c2ccccc2)c1 (configuration not stated)	-16	-5	-46	56*	-4
CC(C)Nc1nc2ccccc2c(=O)[nH]1	90*	3	7	-7	-2
Cc1nn(-c2ccccc2)c(Cl)c1/C=N/Nc1ccc(Cl)c(C(=O)O)c1	-12	9	21	-53	0
Cc1cccc(NC2=CC(=O)OC(C)C2)c1 (configuration not stated)	81*	6	0	-28	1
NC(N)=N/N=C/c1ccc(OCc2ccccc2)cc1	-15	3	26	8	-3
COC(=O)c1ccc(N2C(=O)CC(Sc3n[nH]c(C)n3)C2=O)cc1 (configuration not stated)	-1	-1	53*	-17	0
COc1ccc(CNC(=O)c2cc3c(=O)n4ccccc4nc3n(Cc3cccnc3)c2=N)cc1	-2	21	59*	8	1
O=C1ON=C(c2ccccc2)/C1=C/c1ccc(-c2ccccc2[N+](=O)[O-])o1	22	29	67*	-11	-8
O=C(N/N=C1/C(=O)c2cccc3cccc1c23)c1ccc(Cl)cc1	85*[fluorescence artefact?]	46*	26	88*	-5
S=c1[nH]nc(-c2ccco2)n1/N=C/c1cccc(Cl)c1Cl	5	-9	72*	-46	-8
COc1cc(/C=N/NC(=O)c2cc(-c3ccc4c(c3)OCO4)n[nH]2)ccc1O	2	16	55*	1	9
O=C1c2ccc(-c3ccc4c(c3)C(=O)N(CCCO)C4=O)cc2C(=O)N1CCCO	6	4	-3	-22	nt
N=c1c(C(=O)NC2CCCC2)cc2c(=O)n3ccccc3nc2n1C1CCCC1	nt	7	-4	-36	-1
O=C(O)CCCNc1cc(N2CCC3(CC2)OCCO3)c2noc3c2c1C(=O)c1ccccc1-3	-13	90*	89*	-16	24
CCNC(=O)NC(=O)C(C)OC(=O)c1ccc(-n2nc(SC)sc2=S)cc1 (configuration not stated)	3	4	17	-22	-3
O=[N+]([O-])c1cccc(S(=O)(=O)Nc2nc3ccccc3nc2Nc2cccc(S(=O)(=O)N3CCCCC3)c2)c1	10	nt	73*	99*	-8
O=C(CSc1nnnn1-c1ccc2c(c1)OCCO2)c1cccc2c1OCCO2	-18	1	-76	-21	-2
Cc1ccc(S(=O)(=O)NNC(=S)Nc2cccc(F)c2)cc1	-5	9	20	-23	nt
CCCC(c1nnnn1CCOC)N1CCN(Cc2ccccc2)CC1 (configuration not stated)	44	6	34	30	2
CCOC(=O)Cc1csc(NC(=O)c2sc3nc4ccc(CC)cc4cc3c2N)n1	65	11	89*	91*	5
CC#CC(=O)N1CCC(Oc2cccc(C(=O)NCc3ccccn3)c2)CC1	nt	-1	nt	nt	nt
CCOC(=O)c1c(NC(=O)c2cc(-c3cccc(O)c3)on2)sc(C(C)=O)c1C	43	2	63*	40	-1
O=C(NCc1ccccn1)c1cc2n(n1)C(C(F)(F)F)CC(c1ccco1)N2 (configuration not stated)	17	18	-7	-27	0
Cc1ccc2nc(N3C(=O)C(O)=C(C(=O)c4cc5ccccc5o4)C3c3cccs3)sc2c1 (configuration not stated)	11	10	70*	-25	2
CS(=O)(=O)c1cc([N+](=O)[O-])c(Sc2nc3ccccc3[nH]2)c([N+](=O)[O-])c1	87*	13	45	-35	2
COc1ccc(O)c(N)c1	6	nt	89*	-47	6

Screening results: PubChem BioAssay, several laboratories
